Among the data in PubChem BioAssay (EPA / NIEHS) are outcome and AC50 values, retold here.

The AC50 is the concentration giving half of the maximal activity seen.

Results filed as inconclusive are left out. Activity calls are given as the source filed them. The calls were made as follows: active = hit-call score of the fitted dose curve at least 0.9, where 1 is the maximum; inconclusive = response in the unintended direction; inactive = score below 0.9.

Experiment [1] has as its target human Ephrin type-B Receptor 1 (EphB1), EPHB1 (gene 2047) (UniProt P54762). The experiment can be described thus: NVS_ENZ_hEphB1: NovaScreen (NVS) Enzymatic Assay for human Ephrin type-B Receptor 1 (EphB1) (AID 2283154). The method, boiled down:
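Recombinant EphB1 activity read by fluorescence after mobility-shift separation of product from substrate, 1 h post-dosing. Compounds screened in duplicate at 25 uM; inhibition scored as signal loss relative to DMSO.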

For experiment [2], the target named is human Beta-secretase (BACE), BACE1 (gene 23621) (UniProt P56817). The experiment can be described thus: NVS_ENZ_hBACE: NovaScreen (NVS) Enzymatic Assay for human Beta-secretase (BACE) (AID 2283140).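 Also: hits are inhibitors that reduce fluorescent substrate signal versus DMSO.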 The method, boiled down: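 Enzyme from SF9 cells was incubated 1 hour with compound and fluorogenic substrate, activity read by fluorescence. Single-concentration duplicates at 25 uM preceded concentration-response follow-up; fitting relative to DMSO baseline.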
Chain of human Beta-secretase (BACE), BACE1 (gene 23621) (P56817 whole entry, looked up): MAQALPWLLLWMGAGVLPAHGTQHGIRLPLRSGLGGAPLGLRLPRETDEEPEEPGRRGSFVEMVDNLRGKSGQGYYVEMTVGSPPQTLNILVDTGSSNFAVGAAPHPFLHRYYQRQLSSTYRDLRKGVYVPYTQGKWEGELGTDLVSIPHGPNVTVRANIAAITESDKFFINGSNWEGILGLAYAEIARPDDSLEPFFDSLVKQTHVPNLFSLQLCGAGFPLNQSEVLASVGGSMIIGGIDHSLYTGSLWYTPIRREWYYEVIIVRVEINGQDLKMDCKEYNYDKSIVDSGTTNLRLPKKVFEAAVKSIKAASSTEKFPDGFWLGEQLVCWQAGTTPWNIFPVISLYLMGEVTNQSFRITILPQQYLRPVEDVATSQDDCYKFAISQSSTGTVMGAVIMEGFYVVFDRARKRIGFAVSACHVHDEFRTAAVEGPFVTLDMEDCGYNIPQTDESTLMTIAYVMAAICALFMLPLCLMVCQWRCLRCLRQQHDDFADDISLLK

Experiment [3] has as its target human Dual Specificity Protein Phosphatase 3 (DUSP3), DUSP3 (gene 1845) (UniProt P51452). The experiment can be described thus: NVS_ENZ_hDUSP3: NovaScreen (NVS) Enzymatic Assay for human Dual Specificity Protein Phosphatase 3 (DUSP3) (AID 2283152).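 Also: phosphatase activity of recombinant human DUSP3 on a fluorogenic substrate without cells.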 The gist of the method:
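Cell-free fluorescence-intensity enzyme activity assay with recombinant protein and substrate; loss of signal fitted relative to DMSO baseline. Primary screen in duplicate at 25 uM, actives then run in concentration series; measured 0 h after dosing.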

Experiment [4] addresses human Ephrin type-A Receptor 2 (EphA2), EPHA2 (gene 1969) (UniProt P29317). Nature of the experiment: NVS_ENZ_hEphA2: NovaScreen (NVS) Enzymatic Assay for human Ephrin type-A Receptor 2 (EphA2) (AID 2283155). The gist of the method:
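Enzyme activity of recombinant EphA2 read by fluorescence after mobility-shift separation, 1 h after dosing. Chemicals first tested at 25 uM (duplicate); those passing threshold run as concentration series, top 50 uM, single replicate, relative to DMSO.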

The target of experiment [5] is human Elastase, ELANE (gene 1991) (UniProt P08246). Nature of the experiment: NVS_ENZ_hElastase: NovaScreen (NVS) Enzymatic Assay for human Elastase (AID 2283153). The gist of the method: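 Concentration-response to 50 uM max, run singly for chemicals passing a threshold (e.g., 30% inhibition) in a duplicate 25 uM single-point screen. Neutrophil-derived human elastase, absorbance read-out of enzyme activity at 1.5 h; DMSO baseline.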
Chain of human Elastase, ELANE (gene 1991) (P08246 whole entry, looked up): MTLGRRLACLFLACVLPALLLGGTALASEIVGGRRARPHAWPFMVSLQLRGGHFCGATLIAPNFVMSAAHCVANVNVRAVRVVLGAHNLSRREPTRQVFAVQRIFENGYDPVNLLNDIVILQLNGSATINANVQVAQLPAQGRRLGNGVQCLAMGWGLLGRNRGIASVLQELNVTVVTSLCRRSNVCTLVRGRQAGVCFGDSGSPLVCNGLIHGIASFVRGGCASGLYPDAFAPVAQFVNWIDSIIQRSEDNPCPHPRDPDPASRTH

Experiment [6] concerns the target human AKT serine/threonine Kinase 2 (AKT2), AKT2 (gene 208) (UniProt P31751). The experiment can be described thus: NVS_ENZ_hAKT2: NovaScreen (NVS) Enzymatic Assay for human AKT serine/threonine Kinase 2 (AKT2) (AID 2283141). The method, boiled down:
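Cell-free fluorescence/electrophoretic mobility shift readout of recombinant human AKT2 activity, 1 h after chemical dosing. Duplicate primary screen at 25 uM, then singleton concentration-response up to 50 uM; loss of signal versus DMSO baseline.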

Experiment [7] concerns the target human Aurora Kinase A - serine/threonine-protein Kinase 6 (AurA), AURKA (gene 6790) (UniProt O14965). The experiment can be described thus: NVS_ENZ_hAurA: NovaScreen (NVS) Enzymatic Assay for human Aurora Kinase A - serine/threonine-protein Kinase 6 (AurA) (AID 2283142). The method, boiled down:
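Recombinant human AurA activity read by fluorescence after mobility-shift separation of product from substrate; 1 hour incubation. Chemicals first run in duplicate at 25 uM, then concentration series to 50 uM if over threshold; fitted relative to DMSO.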

The target in experiment [8] is human Caspase 8 (CASP8), CASP8 (gene 841) (UniProt Q14790). The experiment can be described thus: NVS_ENZ_hCASP8: NovaScreen (NVS) Enzymatic Assay for human Caspase 8 (CASP8) (AID 2283146). The method, boiled down: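 The primary screen tested compounds in duplicate at a single 25 uM concentration, with actives followed up in concentration series. Activity of recombinant (E. coli) protease was measured by fluorescence 1 h post-dose, as signal loss against DMSO.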
Chain of human Caspase 8 (CASP8), CASP8 (gene 841) (Q14790 whole entry, looked up): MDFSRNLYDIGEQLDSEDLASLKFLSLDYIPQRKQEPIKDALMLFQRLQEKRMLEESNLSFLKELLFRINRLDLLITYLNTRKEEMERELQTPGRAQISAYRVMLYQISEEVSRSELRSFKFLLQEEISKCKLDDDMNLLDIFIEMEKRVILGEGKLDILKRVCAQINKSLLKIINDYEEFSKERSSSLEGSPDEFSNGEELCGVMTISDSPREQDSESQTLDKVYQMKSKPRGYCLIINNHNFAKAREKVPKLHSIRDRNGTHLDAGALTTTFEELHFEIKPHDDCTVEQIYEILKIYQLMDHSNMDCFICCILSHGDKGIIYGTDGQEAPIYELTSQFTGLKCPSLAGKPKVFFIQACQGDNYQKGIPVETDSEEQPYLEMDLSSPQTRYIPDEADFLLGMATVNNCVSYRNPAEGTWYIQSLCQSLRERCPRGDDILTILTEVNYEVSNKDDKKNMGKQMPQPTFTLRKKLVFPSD

Experiment [9] addresses human Caspase 2 (CASP2), CASP2 (gene 835) (UniProt P42575). Nature of the experiment: NVS_ENZ_hCASP2: NovaScreen (NVS) Enzymatic Assay for human Caspase 2 (CASP2) (AID 2283135). The method, boiled down:
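Single-point duplicate testing at 25 uM preceded concentration series topping at 50 uM. Activity of the recombinant E. coli-derived protease was followed by fluorescent substrate cleavage 1 h post-dosing, relative to DMSO.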

The next experiment concerns the target Caspase-3 (Homo sapiens) (UniProt P42574). Nature of the experiment: NVS_ENZ_hCASP3: NovaScreen (NVS) Enzymatic Assay for human Caspase 3 (CASP3) (AID 2283139). The gist of the method: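 Single-concentration screening at 25 uM in duplicate, with concentration-response follow-up to a 50 uM maximum for chemicals passing the threshold. Caspase-3 (human, E. coli-expressed) activity was read as substrate fluorescence after 1 h, with loss of signal relative to DMSO.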

Experiment [10] addresses human Casein Kinase 2- alpha 2 beta 2 (CK2a2b2), CSNK2A1 (gene 1457) (UniProt P68400). The experiment can be described thus: NVS_ENZ_hCK2a2b2: NovaScreen (NVS) Enzymatic Assay for human Casein Kinase 2- alpha 2 beta 2 (CK2a2b2) (AID 2283147). The gist of the method:
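Compounds were first screened in duplicate at 25 uM, and those passing the threshold were re-tested in concentration series up to a 50 uM maximum. Kinase activity of recombinant human CK2 α2β2 was measured 1 h after dosing by fluorescent substrate/product mobility-shift separation.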

The target in experiment [11] is human Caspase 10 (CASP10), CASP10 (gene 843) (UniProt Q92851). The experiment can be described thus: NVS_ENZ_hCASP10: NovaScreen (NVS) Enzymatic Assay for human Caspase 10 (CASP10) (AID 2283133). The method, boiled down: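 Fluorescence-intensity enzyme read-out of E. coli-expressed CASP10 activity, 1 h after compound. Single-point duplicates at 25 uM preceded concentration-response testing (top 50 uM) of hits; inhibition expressed as signal loss versus DMSO.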

The target in experiment [12] is human AKT serine/threonine Kinase 1 (AKT1), AKT1 (gene 207) (UniProt P31749). Nature of the experiment: NVS_ENZ_hAKT1: NovaScreen (NVS) Enzymatic Assay for human AKT serine/threonine Kinase 1 (AKT1) (AID 2283138). The gist of the method: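 Screening first at 25 uM (duplicate), with threshold-passing chemicals re-tested in concentration series to a 50 uM maximum. Kinase activity read by fluorescence with mobility-shift separation of substrate and product, 1 h after dosing, DMSO baseline.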

Experiment [13] concerns the target human Casein Kinase 1-delta (CK1D), CSNK1D (gene 1453) (UniProt P48730). Nature of the experiment: NVS_ENZ_hCK1D: NovaScreen (NVS) Enzymatic Assay for human Casein Kinase 1-delta (CK1D) (AID 2283148). The gist of the method:
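Recombinant human CK1-delta, cell-free; fluorescent substrate with electrophoretic mobility-shift separation of product, read 1 h after dosing. Single 25 uM duplicate screen, then concentration-response up to 50 uM; loss of signal vs DMSO.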

Chain of human Ephrin type-B Receptor 1 (EphB1), EPHB1 (gene 2047) (P54762 whole entry, looked up): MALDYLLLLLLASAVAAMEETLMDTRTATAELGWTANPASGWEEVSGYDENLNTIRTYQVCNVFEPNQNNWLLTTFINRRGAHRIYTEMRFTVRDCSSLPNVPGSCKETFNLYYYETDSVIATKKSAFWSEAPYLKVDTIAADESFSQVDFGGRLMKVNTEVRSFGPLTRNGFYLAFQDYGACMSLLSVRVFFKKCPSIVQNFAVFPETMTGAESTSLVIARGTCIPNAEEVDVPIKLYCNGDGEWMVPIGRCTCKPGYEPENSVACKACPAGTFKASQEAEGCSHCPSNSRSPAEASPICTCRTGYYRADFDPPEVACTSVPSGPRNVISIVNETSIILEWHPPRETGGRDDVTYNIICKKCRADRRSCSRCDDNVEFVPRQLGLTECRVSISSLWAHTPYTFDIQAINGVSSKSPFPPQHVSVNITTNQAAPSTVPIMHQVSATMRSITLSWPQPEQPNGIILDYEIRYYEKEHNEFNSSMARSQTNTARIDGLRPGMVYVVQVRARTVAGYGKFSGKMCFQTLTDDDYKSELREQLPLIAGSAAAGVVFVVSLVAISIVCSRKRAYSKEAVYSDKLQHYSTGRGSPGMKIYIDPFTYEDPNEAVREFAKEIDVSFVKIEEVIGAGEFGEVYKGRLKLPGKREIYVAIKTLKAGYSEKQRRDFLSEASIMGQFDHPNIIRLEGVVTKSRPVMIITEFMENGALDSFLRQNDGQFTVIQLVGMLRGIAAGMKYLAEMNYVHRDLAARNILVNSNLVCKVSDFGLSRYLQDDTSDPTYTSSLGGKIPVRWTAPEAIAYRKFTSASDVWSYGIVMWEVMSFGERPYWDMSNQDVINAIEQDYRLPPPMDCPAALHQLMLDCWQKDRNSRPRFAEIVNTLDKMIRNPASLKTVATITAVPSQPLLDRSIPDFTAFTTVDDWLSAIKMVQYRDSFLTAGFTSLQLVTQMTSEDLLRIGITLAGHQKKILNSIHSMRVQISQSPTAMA
Chain of human Dual Specificity Protein Phosphatase 3 (DUSP3), DUSP3 (gene 1845) (P51452 whole entry, looked up): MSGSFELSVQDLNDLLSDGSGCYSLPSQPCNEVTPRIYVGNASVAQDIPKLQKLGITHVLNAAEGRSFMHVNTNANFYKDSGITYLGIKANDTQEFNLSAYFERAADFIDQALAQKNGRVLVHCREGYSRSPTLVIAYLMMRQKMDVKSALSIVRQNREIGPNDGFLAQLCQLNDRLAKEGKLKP
Chain of human Caspase 2 (CASP2), CASP2 (gene 835) (P42575 whole entry, looked up): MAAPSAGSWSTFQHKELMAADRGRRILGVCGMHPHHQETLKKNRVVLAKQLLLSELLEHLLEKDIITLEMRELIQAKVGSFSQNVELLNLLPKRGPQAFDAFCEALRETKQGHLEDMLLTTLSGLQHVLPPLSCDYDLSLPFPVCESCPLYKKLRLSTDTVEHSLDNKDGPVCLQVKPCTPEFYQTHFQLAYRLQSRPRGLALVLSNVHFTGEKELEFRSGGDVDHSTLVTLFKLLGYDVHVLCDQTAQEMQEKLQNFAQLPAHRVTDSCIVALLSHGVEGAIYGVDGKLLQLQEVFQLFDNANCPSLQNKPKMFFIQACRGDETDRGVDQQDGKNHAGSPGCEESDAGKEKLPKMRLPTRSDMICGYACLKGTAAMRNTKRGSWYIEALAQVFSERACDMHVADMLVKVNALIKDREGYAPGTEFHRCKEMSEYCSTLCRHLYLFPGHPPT
Chain of human Casein Kinase 2- alpha 2 beta 2 (CK2a2b2), CSNK2A1 (gene 1457) (P68400 whole entry, looked up): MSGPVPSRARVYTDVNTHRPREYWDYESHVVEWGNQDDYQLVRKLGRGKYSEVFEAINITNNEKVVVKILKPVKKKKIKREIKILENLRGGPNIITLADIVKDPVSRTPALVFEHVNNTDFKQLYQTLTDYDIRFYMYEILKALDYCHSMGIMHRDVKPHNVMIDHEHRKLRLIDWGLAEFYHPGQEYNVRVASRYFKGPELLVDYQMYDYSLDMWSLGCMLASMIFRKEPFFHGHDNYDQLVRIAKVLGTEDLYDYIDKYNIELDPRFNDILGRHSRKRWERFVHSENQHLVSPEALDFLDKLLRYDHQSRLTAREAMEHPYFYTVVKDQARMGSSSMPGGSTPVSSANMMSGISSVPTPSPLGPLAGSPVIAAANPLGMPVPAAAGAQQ
Chain of human Ephrin type-A Receptor 2 (EphA2), EPHA2 (gene 1969) (P29317 whole entry, looked up): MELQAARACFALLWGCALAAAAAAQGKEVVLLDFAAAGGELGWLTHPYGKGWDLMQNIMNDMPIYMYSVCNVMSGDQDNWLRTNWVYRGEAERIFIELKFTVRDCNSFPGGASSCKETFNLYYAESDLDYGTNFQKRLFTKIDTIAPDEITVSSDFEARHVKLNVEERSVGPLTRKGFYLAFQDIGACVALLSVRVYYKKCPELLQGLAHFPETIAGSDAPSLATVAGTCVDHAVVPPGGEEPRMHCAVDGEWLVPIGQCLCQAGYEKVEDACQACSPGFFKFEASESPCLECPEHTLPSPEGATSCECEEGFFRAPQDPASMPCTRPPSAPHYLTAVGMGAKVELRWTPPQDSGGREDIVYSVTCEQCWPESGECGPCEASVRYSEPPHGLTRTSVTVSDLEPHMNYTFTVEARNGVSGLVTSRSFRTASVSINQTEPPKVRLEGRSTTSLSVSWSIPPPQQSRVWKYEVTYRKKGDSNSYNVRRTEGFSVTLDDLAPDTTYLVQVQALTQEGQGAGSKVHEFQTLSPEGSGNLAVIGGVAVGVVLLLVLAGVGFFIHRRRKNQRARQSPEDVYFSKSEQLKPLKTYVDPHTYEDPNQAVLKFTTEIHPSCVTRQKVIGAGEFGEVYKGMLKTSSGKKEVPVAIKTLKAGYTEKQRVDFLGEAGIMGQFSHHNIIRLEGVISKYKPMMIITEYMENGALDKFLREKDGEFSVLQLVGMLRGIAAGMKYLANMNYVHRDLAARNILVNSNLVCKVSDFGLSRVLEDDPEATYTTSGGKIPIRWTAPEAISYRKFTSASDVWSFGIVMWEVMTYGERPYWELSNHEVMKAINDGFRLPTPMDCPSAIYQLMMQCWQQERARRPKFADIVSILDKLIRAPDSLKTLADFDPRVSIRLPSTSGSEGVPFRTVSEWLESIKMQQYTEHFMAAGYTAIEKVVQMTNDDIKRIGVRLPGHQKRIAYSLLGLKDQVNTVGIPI
Chain of human AKT serine/threonine Kinase 2 (AKT2), AKT2 (gene 208) (P31751 whole entry, looked up): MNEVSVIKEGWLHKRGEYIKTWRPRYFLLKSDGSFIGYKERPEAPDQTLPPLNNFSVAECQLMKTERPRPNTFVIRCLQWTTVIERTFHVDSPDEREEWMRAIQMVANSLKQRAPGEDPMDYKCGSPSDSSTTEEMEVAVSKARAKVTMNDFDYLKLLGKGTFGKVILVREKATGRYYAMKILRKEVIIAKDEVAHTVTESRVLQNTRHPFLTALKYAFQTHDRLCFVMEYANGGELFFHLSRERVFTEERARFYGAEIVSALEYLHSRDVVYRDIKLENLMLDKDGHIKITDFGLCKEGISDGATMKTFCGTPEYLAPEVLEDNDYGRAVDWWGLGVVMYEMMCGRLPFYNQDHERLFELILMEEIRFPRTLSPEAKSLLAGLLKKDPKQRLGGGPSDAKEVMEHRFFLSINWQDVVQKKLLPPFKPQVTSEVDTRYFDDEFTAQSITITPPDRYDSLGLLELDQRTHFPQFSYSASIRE
Chain of Caspase-3 (Homo sapiens) (P42574 whole entry, looked up): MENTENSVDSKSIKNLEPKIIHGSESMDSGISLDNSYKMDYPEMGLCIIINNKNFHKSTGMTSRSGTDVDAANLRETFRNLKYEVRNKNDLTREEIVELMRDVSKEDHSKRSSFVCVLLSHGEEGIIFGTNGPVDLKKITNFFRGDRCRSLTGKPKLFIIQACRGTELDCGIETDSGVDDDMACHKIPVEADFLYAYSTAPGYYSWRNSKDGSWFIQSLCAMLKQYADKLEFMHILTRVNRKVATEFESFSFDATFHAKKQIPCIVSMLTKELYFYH

`O=C(Nc1ccccc1-c1ccc(Cl)cc1)c1cccnc1Cl`: in [1], the result was inactive. For the compound `CCCCOCN(C(=O)CCl)c1c(CC)cccc1CC`, the concentration at half-maximal activity (AC50) in [2] was 9.39 µM (active). Regarding `CC1(C)C(C=C(Cl)Cl)C1C(=O)OC(C#N)c1cccc(Oc2ccccc2)c1` (configuration not stated), the compound was classed as inactive in experiment [2] and in experiment [1]. In experiment [3], the concentration at half-maximal activity (AC50) is 3.06 µM (active). With `CC(C)NC(=O)N1CC(=O)N(c2cc(Cl)cc(Cl)c2)C1=O`, the compound was classed as inactive in experiment [4]. As for `CCOP(=O)(OCC)Oc1nc(Cl)c(Cl)cc1Cl`, the AC50 in [5] was 14.4 µM (active). Besides, the compound was called inactive in [1]. Consider `CCCC(=NOCC)C1=C(O)CC(CC(C)SCC)CC1=O` (configuration not stated), for which the compound was classed as inactive in [6], in [7] and in experiment [3]. As to `CCOC(=O)C(C)OC(=O)c1cc(Oc2ccc(C(F)(F)F)cc2Cl)ccc1[N+](=O)[O-]` (configuration not stated), the outcome in experiment [8], in experiment [3], in experiment [5] and in experiment [1] was inactive. Regarding `CCSC(=O)N1CCCCCC1`, the compound was classed as inactive in experiment [8]. Turning to `O=C1C2CC=CCC2C(=O)N1SC(Cl)(Cl)Cl` (configuration not stated), the call in [9] was inactive. Regarding `CCOc1nc(C(Cl)(Cl)Cl)ns1`, in the experiment with Caspase-3 (Homo sapiens), the compound was classed as inactive. Consider `Nc1c(Cl)c(F)nc(OCC(=O)O)c1Cl`, for which the compound was classed as inactive in experiment [8] and in [1]. For the same compound, the half-maximal activity concentration (AC50) in experiment [10] is 18.8 µM (active).

With `Cc1nc(N(C)C)nc(OC(=O)N(C)C)c1C`, in experiment [1], the result was inactive.

In the case of `OC(c1ccc(Cl)cc1)(c1ccc(Cl)cc1)C(Cl)(Cl)Cl`, in [5], the compound was classed as inactive. Turning to `CS(=O)(=O)c1ccc(C(=O)C2C(=O)CCCC2=O)c([N+](=O)[O-])c1`, the half-maximal activity concentration (AC50) in [10] was 8.29 µM (active). Regarding `Clc1nc(Cl)nc(Nc2ccccc2Cl)n1`, in experiment [10], the AC50 was 15.8 µM (active). In addition, the outcome in experiment [1] and in experiment [4] was inactive.

`COC(=O)N(C(=O)N1CO[C@@]2(C(=O)OC)Cc3cc(Cl)ccc3C2=N1)c1ccc(OC(F)(F)F)cc1`: the compound was classed as inactive in [11], in [2], in experiment [3] and in experiment [1]. For `CS(=O)(=O)c1cc(C(F)(F)F)ccc1C(=O)c1cnoc1C1CC1`, in experiment [6], the compound was classed as inactive. As for `N#Cc1c(Cl)cccc1Cl`, the result in experiment [12] was inactive.

As to `CCOc1nc(F)cc2nc(S(=O)(=O)Nc3c(Cl)cccc3Cl)nn12`, the compound was called inactive in experiment [12].

Take `CC1(C)C(C(=O)OC(C#N)c2cccc(Oc3ccccc3)c2)C1(C)C` (configuration not stated): the AC50 in experiment [2] was 2.8 µM (active). For the same compound, the result in experiment [5] and in experiment [1] was inactive.

With `CNC(=O)N(C)c1nnc(C(C)(C)C)s1`, the result in experiment [1] was inactive. Consider `Cc1c(COC(=O)[C@@H]2[C@H](/C=C(\Cl)C(F)(F)F)C2(C)C)cccc1-c1ccccc1`, for which the compound was called inactive in experiment [2], in [5] and in experiment [1]. On to `CC(C)N1C(=O)N(c2ccccc2)CSC1=NC(C)(C)C`, for which the compound was called inactive in experiment [9]. For the same compound, the AC50 in experiment [3] is 2.96 µM (active). Consider `CN=C=S`, for which the compound was classed as inactive in experiment [1].

`CN/C(=N\[N+](=O)[O-])NCc1cnc(Cl)s1`: the compound was classed as inactive in experiment [9], in experiment [13] and in experiment [1].
